Several values for one entry are separate records, joined by “and”; a condition that tells them apart may be missing. Identical values can stand only once. Inconclusive results are not listed. Entries that show only a call come without a potency. Activity calls are given as the source filed them. The call rests on the fitted dose curve; in most records, active means well fitted inhibition curve with a large enough effect in the repeat runs; inconclusive means weak or mixed curves; inactive means no such curve, though single readings can be large or run the other way.
Potency means the concentration at half of the fitted maximal effect.

This assay deals with Cytochrome P450 2C9 (Homo sapiens) (UniProt P11712). Put plainly: Cytochrome P450 family 2 subfamily C member 9 (CYP2C9) small molecule antagonists: luciferase biochemical (cell-free) qHTS assay (AID 1645842). Further: nearly all actives have a fitted effect of over 55% in size. The note with it: P450-Glo CYP2C9 enzyme assay, luciferin luminescence; series mostly up to 57.4 µM. The procedure: National Center for Advancing Translational Sciences [NCATS] Assay Overview: Cytochrome P450 (CYP) enzymes are membrane-bound hemeproteins that play a key role in metabolism of drugs and xenobiotics. Assaying the effect of chemicals on CYP isozymes is useful to minimize the adverse drug reactions and toxicities in drug development process. Chemical compounds were tested for their effect on CYP enzyme activities by using P450-Glo (TM) screening systems (Promega Corporation, Madison, WI). These systems provide a luminescent method containing proluciferin substrates and are converted to luciferin products by CYP isozymes. The luciferin products formed are detected with a luciferin detection reagent, and the amount of light produced is proportional to CYP activity. P450-Glo (TM) CYP2C9 screening system (Catalog. No. V9790) was used to detect the compounds that interfere in CYP2C9 activity.
Sequence of Cytochrome P450 2C9 (Homo sapiens) (P11712 whole entry, looked up): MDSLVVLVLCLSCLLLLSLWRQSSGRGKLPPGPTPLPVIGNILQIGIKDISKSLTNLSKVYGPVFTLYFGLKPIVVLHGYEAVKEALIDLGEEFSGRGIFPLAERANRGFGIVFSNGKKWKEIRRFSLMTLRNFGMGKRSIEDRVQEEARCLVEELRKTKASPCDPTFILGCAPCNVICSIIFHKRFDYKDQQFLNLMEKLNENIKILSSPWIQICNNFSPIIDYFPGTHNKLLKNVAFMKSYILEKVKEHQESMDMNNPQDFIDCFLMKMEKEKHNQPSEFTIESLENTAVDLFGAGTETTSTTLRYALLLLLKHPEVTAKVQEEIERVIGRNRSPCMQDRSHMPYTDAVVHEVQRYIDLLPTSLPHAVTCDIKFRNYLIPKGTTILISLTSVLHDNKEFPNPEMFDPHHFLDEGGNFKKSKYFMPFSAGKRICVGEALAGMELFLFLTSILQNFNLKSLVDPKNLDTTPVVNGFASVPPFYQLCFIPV
Assay Protocol Summary: Two ul of enzyme-substrate mix supplemented with 0.4% Bovine Serum Albumin was dispensed into medium binding white/solid 1536-well plates (Greiner Bio-One North America Inc., Monroe, NC) using a Flying Reagent Dispenser (FRD, Aurora Discovery, San Diego, CA). […] The assay plates were incubated at room temperature for 10 min. Then 2 ul of NADPH regeneration solution was added to each well of the assay plates using an FRD and incubated at 37C for 1 h. The reaction was stopped by adding 4 ul of detection reagent using an FRD and after 20 min incubation at room temperature, the luminescence signal was measured using a ViewLux plate reader (Perkin Elmer, Shelton, CT). Data were expressed as relative luminescence units.
On the technique in general: Quantitative high-throughput screening tests each substance at several concentrations.
In the case of `CC(C)(C)NCC(O)c1cc(Cl)c(N)c(Cl)c1` (stereo not given), the Potency entry is “inactive”.
Then `CC(=O)Nc1cc([As](=O)(O)O)ccc1O`, with “inactive”; and `Cn1c(CCCC(=O)O)nc2cc(N(CCCl)CCCl)ccc21`, with “inactive”.
In the case of `O=C(NC(O)C(Cl)(Cl)Cl)NC(O)C(Cl)(Cl)Cl` (stereo not given) it was “inactive”; in that of `N[C@@H](Cc1ccc(Oc2cc(I)c(O)c(I)c2)c(I)c1)C(=O)O`, 3.89 µM (active); in that of `CCCN1CCC[C@@H]2Cc3[nH]ncc3C[C@H]21`, “inactive”.
Then `CC(C)NCC(O)c1ccccc1Cl` (stereo not given), with “inactive”; and `COc1ccc(C(=O)c2c(C)n(CCN3CCOCC3)c3ccccc23)cc1`, with 5.49 µM (active); and `CC(C)(C)CC(C)(C)c1ccc(O)cc1`, with 11.9 µM (active) and 15.5 µM (active).
As to `c1ccc(C2CC2)c(OCC2=NCCN2)c1`, the Potency result was “inactive”.
Then `N[C@@H]1C[C@H]1c1ccccc1`, with 21.9 µM (active).
Turning to `CNC(=O)c1ccc(N2C(=S)N(c3ccc(C#N)c(C(F)(F)F)c3)C(=O)C23CCC3)cc1F`, the Potency is 16.9 µM (active).
As for `N#CC(C#N)=Cc1ccc(O)c(O)c1`, the Potency result is “inactive”.
Then `Cc1cccc(C)c1NC(=O)CN1CCCC1=O`, with “inactive”; and `CC[C@@H](CO)NC(=O)[C@@H]1C=C2c3cccc4[nH]cc(c34)C[C@H]2N(C)C1`, with “inactive”; and `C[C@]12CCC(=O)C(O)=C1CC[C@@H]1[C@@H]2CC[C@]2(C)C(=O)CC[C@@H]12`, with “inactive”.
Then `COc1ccc(Cc2nccc3cc(OC)c(OC)cc23)cc1OC`, with 9.77 µM (active); and `CC(C)CC(N(C)C)C1(c2ccc(Cl)cc2)CCC1` (stereo not given), with “inactive”.
Then `O=c1oc2ccccc2c(O)c1C(CC(O)c1ccc(-c2ccc(Br)cc2)cc1)c1ccccc1` (stereo not given), with 4.36 µM (active); and `c1ccc2c(c1)Nc1ccccc1S2`, with “inactive”.
As for `CNC(=O)N1N=C(c2ccc(N)cc2)c2cc3c(cc2CC1C)OCO3` (stereo not given), the Potency is 1.51 µM (active).
Then `CCC(COC(=O)c1cc(OC)c(OC)c(OC)c1)(c1ccccc1)N(C)C` (stereo not given), with 13.8 µM (active); and `C=CCN1CC[C@]23c4c5ccc(O)c4O[C@H]2C(=O)CC[C@@]3(O)[C@H]1C5`, with “inactive”; and `NCCc1cc(O)c(O)cc1O`, with “inactive”.
Regarding `COc1ccc(C(CN(C)C)C2(O)CCCCC2)cc1` (stereo not given), the Potency result was “inactive”.
In the case of `C#CCN(C)[C@H](C)Cc1ccccc1` it was “inactive”; in that of `O=C1NCN(c2ccccc2)C12CCN(CC1COc3ccccc3O1)CC2` (stereo not given), 6.17 µM (active).
Then `Cc1cccc(C)c1NC1=NCCCS1`, with “inactive”; and `OCCOc1ccccc1`, with “inactive”.
In the case of `CC[N+](CC)(CC)CC` it was “inactive”.
Turning to `CN1CCN(C(=O)O[C@H]2c3nccnc3C(=O)N2c2ccc(Cl)cn2)CC1`, the Potency entry is “inactive”.
Turning to `COC[C@@H](NC(C)=O)C(=O)NCc1ccccc1`, the Potency entry is “inactive”.
Then `CCCC1CCCCN1` (stereo not given), with “inactive”; and `CCCC(C)(COC(N)=O)COC(=O)NC(C)C` (stereo not given), with “inactive”; and `O=C(O)C(=O)c1cn(Cc2ccccc2)c2ccc(-c3ccc(OC(F)(F)F)cc3)cc12`, with 16.9 µM (active).
In the case of `Cc1ccc2c(c1)C1CN(C)CCC1N2` (stereo not given) it was “inactive”.
In the case of `O=C1CC[C@@]2(O)[C@H]3Cc4ccc(O)c5c4[C@@]2(CCN3CC2CC2)[C@H]1O5`, the Potency result was “inactive”.
Then `Cc1ccc(-c2nc3ccc(C)cn3c2CC(=O)N(C)C)cc1`, with “inactive”.
Then `CC[N+]1(C)CCCC(OC(=O)C(O)(c2ccccc2)c2ccccc2)C1` (stereo not given), with “inactive”.
Take `O=[N+]([O-])c1cc([As](=O)(O)O)ccc1O`: the Potency result is “inactive”.

These data come from PubChem BioAssay (NCATS).
